Legend:
Conditions in all cases: concentration: 1 μM, replicates: in singlicate; n = 1
[1] = tested on: T1, HASPIN
T1 construct: gene GSG2

[2] = tested on: HCK
[3] = tested on: HIPK1
[4] = tested on: HIPK2
[5] = tested on: HIPK3
[6] = tested on: HIPK4
[7] = tested on: HPK1
[8] = tested on: HUNK
[9] = tested on: ICK
[10] = tested on: IGF1R
[11] = tested on: T2, IKK-alpha
T2 construct: gene CHUK

[12] = tested on: T3, IKK-beta
T3 construct: gene IKBKB

[13] = tested on: T4, IKK-epsilon
T4 construct: gene IKBKE

[14] = tested on: INSRR
[15] = tested on: INSR
[16] = tested on: IRAK1
[17] = tested on: IRAK3
[18] = tested on: IRAK4
[19] = tested on: ITK
[20] = tested on: JAK1(JH1domain-catalytic)
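Further: KINOMEscan kinase panel screen.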

Structure (SMILES)	%Inh [1] [%]	%Inh [2] [%]	%Inh [3] [%]	%Inh [4] [%]	%Inh [5] [%]	%Inh [6] [%]	%Inh [7] [%]	%Inh [8] [%]	%Inh [9] [%]	%Inh [10] [%]	%Inh [11] [%]	%Inh [12] [%]	%Inh [13] [%]	%Inh [14] [%]	%Inh [15] [%]	%Inh [16] [%]	%Inh [17] [%]	%Inh [18] [%]	%Inh [19] [%]	%Inh [20] [%]
O=C(O)C(F)(F)F.O=c1[nH]ccc2nc(N[C@@H]3CCNC3)nc(Nc3ccc4c(c3)S(=O)(=O)CC4)c12 [GSK2181306]	90	59	75	84	93.3	56	96.7	0	68	19	87	60	61	40	58	98.4	0	15	30	89
O=C(Nc1c(F)cccc1F)c1cc(C(=O)c2ccccc2F)c[nH]1 [GSK1326180]	22	0	0	44	0	0	50	24	0	18	0	0	0	5	17	0	7	0	0	3
Cc1cc(-c2ccnc(Nc3cccc(C#N)c3)n2)cc(C)c1O [GSK1440913]	60	0	98.3	98.9	98.2	88	65	43	79	0	61	67	28	23	0	52	82	11	9	0
O=C(Nc1n[nH]c2nc(-c3ccccc3O)ccc12)C1CC1 [SB-711880]	0	0	27	7	0	0	0	0	26	0	0	0	10	0	0	0	2	0	46	36
CN(C)c1ncnc2nc[nH]c12 [SKF-31736]	0	3	23	12	15	0	0	0	0	0	23	15	0	9	0	43	0	4	0	0
COc1cc(Nc2nccc(N3CCC(NS(=O)(=O)c4ccc(NC(C)=O)cc4)CC3)n2)cc(OC)c1OC [GSK1379825]	0	0	0	0	15	0	86	0	0	0	24	14	11	0	0	74	85	44	17	20
Cc1ccc(O)cc1Nc1ccnc2cc(-c3ccc(CN4CCCCC4)o3)ccc12 [GW557777]	0	99.4	0	0	0	0	37	32	0	0	0	0	0	4	0	0	0	0	56	1
Fc1cc(Cl)ccc1Nc1ccnc2cc(-c3ccc(CN4CCOCC4)o3)ccc12 [GW560109]	0	96.7	0	0	26	0	27	62	0	12	43	37	0	5	0	33	27	31	1	0
COc1cccc(-c2nc(-c3ccccc3)[nH]c2-c2ccncc2)c1 [SB-610250]	66	0	0	0	15	7	43	31	3	16	33	35	0	0	5	48	0	46	15	23
CN(c1ccc(F)c(NC(=O)c2cccc(OC(C)(C)C#N)c2Cl)c1)c1ccc2nc(NC(=O)C3CC3)sc2n1	27	90	0	0	0	0	0	1	0	0	0	0	29	0	0	0	8	0	0	10
CCOc1nccc(-c2c(-c3ccc(F)cc3)ncn2C2CCNCC2)n1 [SB-249175]	0	0	59	44	44	6	12	0	65	0	0	0	6	4	10	45	11	6	0	29
CN1CCN(Cc2ccc(NC(=O)Nc3ccc(N(C)c4ccnc(Nc5ccc(CS(C)(=O)=O)cc5)n4)cc3)cc2)CC1.Cl [GW827654]	19	47	83	82	91.9	90.9	99.6	0	71	0	29	22	28	0	42	44	66	15	28	61
Nc1ncnc2scc(-c3ccc(NC(=O)Cc4cc(F)ccc4F)cc3)c12.O=C(O)C(F)(F)F [SB-731254-M]	0	66	18	23	26	2	44	0	12	0	4	0	45	65	15	0	16	0	0	0
COc1cccc(CC(=O)N2CCc3cc(-c4cn(C)c5ncnc(N)c45)ccc32)c1 [GSK2608899]	0	0	0	0	22	56	55	3	6	17	0	60	75	13	9	0	14	0	12	8
Cc1ccc(NC(=O)c2cccc(N3CCCCC3)c2)cc1-c1ccc(C(=O)NCC2CC2)cc1 [GSK1917008]	0	0	0	0	14	17	38	0	23	9	54	29	15	4	12	17	11	20	26	0
COc1cc(Nc2ccnc3cc(-c4ccncc4)ccc23)cc(OC)c1OC.Cl [GW494610]	40	83	0	0	13	0	0	52	0	0	23	13	0	13	8	24	0	10	0	33
Nc1ncc(-c2ccc3nccc(-c4ccncc4)c3c2)cc1S(=O)(=O)N1CCCCC1 [GSK1693850]	80	0	42	0	20	57	50	82	16	10	0	0	12	0	0	39	86	10	12	10
Cl.N#CCc1ccc(Nc2nccc(Nc3ccc(Oc4ccccc4)cc3)n2)cc1 [GW639905]	0	94.7	0	0	14	0	36	0	0	0	39	45	14	4	0	42	62	32	0	57
CS(=O)(=O)c1cccc(CNc2nc(Nc3ccc4c(c3)CCC(=O)N4)ncc2C(F)(F)F)c1	0	0	31	3	0	22	41	0	0	5	0	0	48	20	16	0	22	0	0	50
O=C(Nc1n[nH]c2nc(-c3ccccc3)ccc12)C1CC1 [SB-708999]	0	7	0	29	0	8	54	0	4	6	94	66	37	0	0	24	10	14	4	0

Reference: publication PMC5540273 (PLoS ONE, 2017)
